Measured values: PubChem BioAssay (NCATS)
Where “and” joins values, the source holds several entries; their conditions need not be identical. Identical values can stand only once. Results filed as inconclusive are left out. Calls of active or inactive are those of the source. Calls come from the whole dose curve; as a rule, active = well fitted curve in the direction sought with a large enough effect; inconclusive = small, poorly fitted or top-dose-only effect, or another doubt; inactive = no such curve, though single readings can be large; an effect the other way counts as inactive or inconclusive.

What was measured:
[1] = qHTS Assay for Identifying Gametocytocidal Compounds (AID 743244);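 note: % is set by controls: 0 for no effect and ±100 for the full control effect; actives lower the fluorescent signal which means gametocytes are killed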; conditions: P. falciparum 3D7 stage III-V gametocytes, alamarBlue, 72 h; max response: hits give low values
Outline: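 P. falciparum 3D7 stage III–V gametocytes (20,000 cells/well) were exposed to compounds for 72 h at 37 °C, 5% CO2. AlamarBlue was then added for 24 h; decreased resorufin fluorescence (Ex 525/Em 598 nm) indicated loss of viability.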

[2] = qHTS assay for measurement of the activity of small molecule inhibitors on Zika virus induced Caspase-3 activity in human iPSC derived neural progenitor cells (hNPCs) (AID 1224857); conditions: hNPCs ZIKV-induced caspase-3/7, Caspase-Glo luminescence, 6 h; series mostly up to 45.7 µM; note: % of control where 0% means no effect; nearly all actives have a fitted effect of over 65% in size
Outline: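 hNPCs seeded 350 cells/well, cultured 16–20 h; compounds added 1 h before ZIKV (2 FFU/cell), 37 C 6 h. Caspase-Glo 3/7 luminescence after 30 min RT; % inhibition from induction scaled to uninfected (0%) and infected (100%) wells.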

[3] = qHTS assay for measurement of the activity of small molecule inhibitors on Zika virus induced Caspase-3 activity in human astrocytoma cells (AID 1224859); conditions: SNB-19 ZIKV-induced caspase-3/7, luminescence, 6 h; series mostly up to 45.7 µM;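 note: plate controls were ZIKV-infected untreated cells for no effect and uninfected cells for full effect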
Outline: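 Luminescence read-out (Caspase-Glo 3/7, 30 min RT) of caspase activity in SNB-19 cells infected 6 h with ZIKV, 2 FFU/cell, after 1 h compound pretreatment; % inhibition from induction normalised to uninfected (0%) and infected (100%) wells.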

[4] = qHTS assay to identify small molecule inhibitors of chordoma cells - UCH-1 (AID 1259355); conditions: UCH-1 chordoma viability, CellTiter-Glo, 48 h, combination, with auranofin plus four topoisomerase inhibitors; series mostly up to 46.1 µM; note: % is set by controls: 0 for no effect and ±100 for the full control effect; nearly all actives have a fitted effect of over 55% in size
Outline: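 Cells (800/well) were seeded and left overnight at 37 C, 5% CO2, then treated with drugs at 15 concentrations plus a combination mix of auranofin, camptothecin, doxorubicin, rubitecan and topotecan. Viability after 48hr was read by CellTiter-Glo luminescence.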

[5] = qHTS assay to identify small molecule inhibitors of chordoma cells - UCH-2 (AID 1259356); conditions: UCH-2 chordoma viability, CellTiter-Glo ATP luminescence, 48 h; series mostly up to 46.1 µM; note: % is set by controls: 0 for no effect and ±100 for the full control effect
[6] = P-glycoprotein substrates identified in KB-8-5-11 adenocarcinoma cell line, qHTS therapeutic library screen (AID 1346987); conditions: KB-8-5-11 (P-gp overexpressing) viability, CellTiter-Glo, 72 h; series mostly up to 44.5 µM; note: % is set by controls: 0 for no effect and ±100 for the full control effect; nearly all actives have a fitted effect of over 65% in size
Outline: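 KB-8-5-11, a colchicine-selected P-gp-overexpressing KB-3-1 subline, was grown without colchicine for the assay. Cells were seeded at 500 cells/well, dosed in concentration-response and incubated 72 h at 37 degree C, 5% CO2. Viability was read by CellTiter-Glo luminescence.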

[7] = qHTS of pediatric cancer cell lines to identify multiple opportunities for drug repurposing: Primary screen for TC32 cells (AID 1347089); conditions: TC32 Ewing sarcoma viability, CellTiter-Glo luminescence, 48 h; series mostly up to 45.8 µM; note: % is set by controls: 0 for no effect and ±100 for the full control effect; nearly all actives have a fitted effect of over 60% in size
Outline: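 Luminescent CellTiter-Glo read-out of metabolically active TC32 cells after 48 h compound exposure. Primary: MIPE 11-point, 0.78 nM–46 µM; NPC 8-point, 0.59 nM–46 µM. Confirmatory: 11-point dilutions.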

[8] = qHTS of pediatric cancer cell lines to identify multiple opportunities for drug repurposing: Primary screen for DAOY cells (AID 1347090); conditions: DAOY medulloblastoma viability, CellTiter-Glo luminescence, 48 h; series mostly up to 46 µM;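 note: plate controls were DMSO for no effect and bortezomib for full effect; nearly all actives have a fitted effect of over 55% in size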
Outline: (§1)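 Viability measured as metabolically active cells via CellTiter-Glo luminescence following 48 hours of compound exposure, 11-point dilutions in confirmatory testing. 500-1,000 cells/well plated 5 hours before dosing; controls were DMSO and 2.3 µM bortezomib.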

[9] = qHTS of pediatric cancer cell lines to identify multiple opportunities for drug repurposing: Primary screen for SJ-GBM2 cells (AID 1347091); conditions: SJ-GBM2 viability, CellTiter-Glo luminescence, 48 h; series mostly up to 46 µM;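 note: plate controls were DMSO neutral control for no effect and bortezomib for full effect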
Outline: as §1

[10] = qHTS assay for cell viability of HEK293 cells (AID 743288); conditions: ATP luminescence (CellTiter-Glo), 18 h, hits give low values; note: % is set by controls: 0 for no effect and ±100 for the full control effect; nearly all actives have a fitted effect of over 50% in size
Outline: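 Parental HEK293 cells were seeded at 2,000 cells/well, rested at least 5 h at 37 C, then exposed to compounds in DMSO for 18 h at 37 C. Viability was read as ATP-dependent luciferase luminescence after 30 min at room temperature.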

[11] = qHTS assay for cell viability of the p53RE-bla HCT-116 cell line (AID 743292); conditions: p53RE-bla HCT-116 viability, ATP luminescence, 16 h; series mostly up to 95 µM; note: % is set by controls: 0 for no effect and ±100 for the full control effect; nearly all actives have a fitted effect of over 55% in size
Outline: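 ATP-based luminescent viability (CellTiter-Glo, 30 min RT) after 16 h compound treatment at 37 C of p53RE-bla HCT-116 cells, seeded at 4,000 cells/well and rested 5 h before dosing.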

[12] = NS1 protein of Zika virus - qHTS assay to identify small molecule inhibitors in human HEK 293 cells (AID 1347053); conditions: HEK293 ZIKV MR766 infection, NS1 TR-FRET, 24 h; series mostly up to 46.1 µM;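 note: plate controls were infected untreated cells for no effect and uninfected cells for full effect; nearly all actives have a fitted effect of over 55% in size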
Outline: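 HEK 293 cells, seeded 20 h at 37 C, were pretreated with compound 1 h, then infected with ZIKV MR766 (MOI = 0.5) for 24 h. NS1 was read by TR-FRET with two anti-NS1 antibodies, normalized to uninfected and infected wells.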

Measured: max response

NC(=O)NS(=O)(=O)c1ccc(N)cc1
inactive: [1] 3.95% | [2] | [3] | [4] | [5] | [6] | [7] | [8] | [9]

CCCCCCCC(=O)OCC(COC(=O)CCCCCCC)OC(=O)CCCCCCC
inactive: [1] 1.43% | [10] -8.85% | [11] | [2] | [3] | [4] | [5] | [6] | [12] | [7] | [9]

Cc1ccsc1/C=C/C1=NCCCN1C
inactive: [1] 6.27% | [2] | [3] | [4] | [5] | [6] | [7] | [8] | [9]

O=C1c2ccccc2S(=O)(=O)N1CCCCN1CCN(c2ncccn2)CC1
inactive: [1] -4.4% | [2] | [3] | [4] | [5] | [6] | [7] | [8] | [9]

C1CCN2C[C@@H]3C[C@@H](CN4CCCC[C@@H]34)[C@H]2C1
inactive: [1] 2.03% | [2] | [3] | [4] | [5] | [6] | [7] | [8] | [9]

CN(C(=O)c1c(O)c2ccccc2n(C)c1=O)c1ccccc1
inactive: [1] -2.29% | [2] | [3] | [4] | [5] | [6] | [12] | [7] | [8]

CC(C)NC[C@@H](O)COc1ccc(CC(N)=O)cc1
inactive: [1] 23.6% | [2] | [3] | [4] | [5] | [6] | [12] | [7] | [9]

Cc1c(C(=O)NCCO)[n+](=O)c2ccccc2n1[O-]
inactive: [1] 6.22% | [10] -4.66% | [11] | [2] | [3] | [4] | [5] | [6] | [12] | [7] | [8]

COc1nccnc1NS(=O)(=O)c1ccc(N)cc1
inactive: [1] -9.73% | [2] | [3] | [4] | [5] | [6] | [12] | [7]

Cc1c(NC(=O)c2cccnc2)c(=O)n(-c2ccccc2)n1C
inactive: [1] -5.32% | [2] | [3] | [4] | [5] | [6] | [12] | [7] | [8]

O=c1[nH]cnc2nc[nH]c12
inactive: [1] -7.32% | [2] | [3] | [4] | [5] | [6] | [12] | [7]

CCN(CC)C(=O)c1cccc(C)c1
inactive: [1] 18.7% | [10] 4.9% and -5.34% | [11] | [2] | [3] | [4] | [5] | [6] | [12] | [7]

COc1ccccc1Oc1c(NS(=O)(=O)c2ccc(C(C)(C)C)cc2)nc(-c2ncccn2)nc1OCCO
inactive: [1] -3.79% | [2] | [3] | [4] | [5] | [6] | [7] | [9]

CC1CC(OC(=O)c2ccccc2O)CC(C)(C)C1 (centres undefined)
inactive: [1] -1.2% | [10] -5.44% | [11] | [2] | [3] | [4] | [6] | [7] | [8] | [9]

Cn1c(=O)c2c(ncn2CCO)n(C)c1=O
inactive: [1] 6.91% | [2] | [3] | [4] | [6] | [12] | [7] | [8] | [9]

CC(=O)Nc1ccccc1
inactive: [1] 9.51% | [10] -0.588% | [11] | [2] | [3] | [4] | [6] | [12] | [7] | [8] | [9]

O=C(CN1CCNCC1)NC1CCCCC1
not listed: [1] | [5] | [10] | [11]
inactive: all other assays above

CN1C[C@@H]2C[C@H]1CN2c1cc2c(cc1F)c(=O)c(C(=O)O)cn2C1CC1
inactive: [1] 2.79% | [2] | [3] | [4] | [5] | [12] | [7] | [8] | [9]

CCCCCC(N)=O
inactive: [1] 2.77% | [10] 7.6% | [11] | [2] | [3] | [4] | [6] | [12] | [7] | [8] | [9]

O=C(Cn1ccnc1[N+](=O)[O-])NCc1ccccc1
inactive: [1] -2.89% | [2] | [3] | [4] | [6] | [12] | [7] | [8] | [9]

COC(=O)c1ccc(O)cc1
inactive: [1] -9.3% | [10] 1.25% | [11] | [2] | [3] | [4] | [5] | [6] | [7] | [9]

Cc1c(Cn2ccnc2)c2ccccc2n1CCC(=O)O
inactive: [1] -9.07% | [2] | [3] | [4] | [5] | [6] | [7] | [8]
